# Compound activity deposited in PubChem by ICCB-Longwood Screening Facility, Harvard Medical School.
# Vaccinia pol inh: vaccinia E9 polymerase processive synthesis inhibitors, primary screen, biochemical, absorbance; Vaccinia virus DNA polymerase (E9) processive complex; in vitro processive DNA synthesis, absorbance read-out; stronger effect = lower value; normalized absorbance, % (no concentration beside the values); 46,000 compounds, 0.94% hits; in the data active = normalized absorbance mostly below about 85%, no sharp cut-off; inactive = mostly above about 86%
# A number is an active result; i = inactive. The full list was thinned out, with hits kept by preference.
SMILES,Vaccinia pol inh
CC(C)(CO)NC(=O)c1ccccc1F,i
COc1ccc2c(c1)C(=NN)c1cc(OC)ccc1-2,68
COC1(C)COC(C)(OC)CO1 (configuration not stated),i
COc1ccc(CNc2ncn[nH]2)cc1OC,82
CCOC(=O)c1cccc2c1-c1ccccc1C2=O,i
Cc1csc2sc(C=NCc3cccs3)c(C)c12,62.7
Cc1cc(C)n(Cc2ccccc2)n1,i
CN(C)CCNc1cc(-c2ccncc2)nc2ccccc12,i
O=C(Cc1nc2ccccc2[nH]1)NCc1ccccn1,i
COc1ccc(/C=C2/CN(C)C/C(=C\c3ccc(OC)c(OC)c3)C2=O)cc1OC,i
Nc1nc2ccccc2n1CCN1CCCCC1,i
O=C(/C=C/c1ccc(Br)o1)/C=C/c1ccc(Br)o1,48.6
Cc1ccc2cc3cc(C(=O)NCCCN4CCCCCC4)sc3nc2c1,66.0
COc1ccccc1OCCn1cc(/C=C2/SC(=S)NC2=O)c2ccccc21,i
COC(=O)c1ccc2c(c1)sc(=NC(=O)c1ccc(S(=O)(=O)N3CCCCC3C)cc1)n2C (configuration not stated),i
C#CCN(C)[C@H](C)c1ccccc1,i
COc1ccc(-c2coc3cc4oc(=O)c(CC(=O)O)c(C)c4cc23)cc1,i
COc1ccc2c(c1)cc1n2CCN2CCN=C12,i
CC(NC(=O)CCc1nc2ccccc2s1)C1CC2CCC1C2 (configuration not stated),i
Cc1[nH]c2ccccc2c1SCCNC(=O)C1CC1,i
Cc1cc(NCCN2CCCCC2)c2ccc3ccccc3c2n1,22.2
Cc1ccc(C)n1-c1cccc(C(F)(F)F)c1,i
O=C(NCCOc1ccccc1Cc1ccccc1)c1ccc2c(c1)OCO2,i
Cc1ccc(CSc2nc3ccccc3c(=O)n2Cc2ccccc2)cc1,i
CCN(CC)C(=O)NC(=O)c1c(C)cc(Cl)nc1Cl,i
SMILES,Vaccinia pol inh
COc1ccc(Nc2nc(N3CCN(CCO)CC3)nc3c2cnn3C)cc1Cl,38.3
CN(C)c1ccc(C(=O)OCC(=O)NC2CC2)cc1,i
COc1ccc(C2=C(C#N)C(=O)OC2)cc1,i
CN(Cc1ccccc1)C(=O)COC(=O)c1sc2ccccc2c1Cl,i
N#Cc1ccccc1N=Cc1cccc(O)c1O,86.4
CCOC(=O)C1CCCN(C(=O)CSc2ccc3ccccc3c2)C1 (configuration not stated),i
CCc1ccc(NC(=O)CSc2nncn2C)cc1,i
CN(C)c1ccc(C(=NO)c2ccc(N(C)C)cc2)cc1,i
Cc1ccc(/C=C/C(=O)O)o1,i
Cc1nc(-c2ccc(Cl)cc2)sc1C(=O)/C=C/N(C)C,i
CCC(Sc1nnc(-c2c[nH]c3ccccc23)n1CC)C(=O)OC (configuration not stated),i
CCOC(=O)c1c(-c2ccccc2)csc1N,i
Nc1nccc(-c2ccco2)n1,i
CCSC1=C(C#N)C(=O)NC(c2ccco2)S1 (configuration not stated),i
COc1ccc2cc3cc(C(=O)NCCCN4CCCCCC4)sc3nc2c1,40.1
O=c1c2ccccc2nc(SCc2ccccc2F)n1CCc1ccccc1,i
COc1ccc(Cc2nc(-c3ccc(Br)cc3)no2)cc1,i
CCOc1ccc(CCNC(=O)C2CC(=O)OC2c2ccc(OC)c(OC)c2)cc1 (configuration not stated),i
Cc1ccc(C(=O)COC(=O)c2ccc(-n3cnnn3)cc2)c(C)c1 (tested in a mixture with another compound),i
O=C(COC(=O)Cc1ccccc1F)NC(c1ccccc1)c1ccccc1,i
COc1ccc2cc3cc(C(=O)NCCC4=CCCCC4)sc3nc2c1,i
COc1ccc(C2c3cc4c(cc3OC(C)(N3CCCC3)C2C)OCO4)cc1 (configuration not stated),i
COc1ccc(Cc2nccc3cc(OC)c(OC)cc23)cc1OC,i
CCS(=O)(=O)N1CCN=C1SCc1ccc(Cl)cc1Cl,21
N#Cc1c(-c2ccccc2)nc2sccn12,i
SMILES,Vaccinia pol inh
O=C(c1[nH]c2ccccc2c1Sc1ccc(Cl)cc1)N1CCCC1,i
CCOc1ccc(NC(=O)C2C3C=CC(O3)C2C(=O)O)cc1 (configuration not stated),i
Cc1cc(NCc2cccnc2)c2ccc(Cl)cc2n1,i
Cc1sc(/N=C/c2ccc(O)cc2)c(C#N)c1C,i
COC(=O)c1ccc2c(c1)nc(SCc1ccccc1Cl)n1c3ccccc3nc21,i
CCOC(=O)c1c(C)oc2c1c(CN1CCN(C)CC1)c(O)c1ccccc12,i
Cc1ccc(C)c(CN(C2=NC3CS(=O)(=O)CC3S2)c2cccc(Cl)c2)c1 (configuration not stated),i
Cc1nn(-c2ccccc2)c2sc(C(=O)NC(C)C)cc12,i
O=C(Nc1nc(=S)ss1)c1ccccc1Cl,69
CCN(CC)S(=O)(=O)c1ccc(-c2nc3ccccc3s2)cc1,i
COc1cc(C(=O)NCc2ccc(OCCN(C)C)cc2)cc(OC)c1OC,i
OCCN(CCO)CC(O)Cn1c2ccccc2c2ccccc21 (configuration not stated),77
CS(=O)(=O)NCC(O)Cn1c2ccccc2c2ccccc21 (configuration not stated),i
O=C(CSc1c[nH]c2ccccc12)N1CCc2ccccc21,i
COC(CNC(=O)c1ccc2c(c1)N(Cc1ccc(Cl)cc1)CCS2)OC,i
O=C(NC1C/C(=N\O)c2sccc21)C(F)(F)F (configuration not stated),i
Cc1cc(=O)n2ncnc2n1CC(=O)NN,i
CSc1nc2ccc3nc(NC(=O)c4ccccc4Cl)sc3c2s1,i
O=C(OCc1ccco1)c1cc2cc(Br)ccc2oc1=O,i
Cc1c(CC(=O)O)c(=O)oc2c(C)c3occ(-c4ccc(Br)cc4)c3cc12,65
CCCN(CCC)C(=O)CSc1ncccc1C(=O)Oc1ccccc1Cl,i
O=C(N1CCN(c2ccccc2)CC1)C1(S(=O)(=O)c2ccccc2)CC1,i
CCOc1ccc(C(N)CC(=O)OC)cc1 (configuration not stated),i
CC(C)CNc1cc(NCCO)c2c3c(onc13)-c1ccccc1C2=O,i
Cc1noc(/C=C/c2cccs2)c1S(=O)(=O)N1CCCC(C(=O)NCC2CCCO2)C1 (configuration not stated),i
SMILES,Vaccinia pol inh
N#Cc1c(-c2ccco2)cc(-c2cccs2)nc1OCc1ccc(F)cc1,i
CN(C)CCc1cc2c(c3c1ccc1ccccc13)OCO2,11
CC(=O)Nc1c(C(=O)O)oc2ccc(Br)cc12,i
CCn1c(=O)n(CC)c2cc(S(=O)(=O)NC3CCCCC3)ccc21,i
NC(=Nc1ccccc1)NC(=O)c1nc(Cl)c(N)nc1N,50.8
COC(=O)CNc1c(-c2ccccc2)nc2ccccn12,i
O=C(/C=C/c1ccc(Br)o1)Nc1ccc(F)cc1F,i
CCN1/C(=C/c2ccc3cc(C)ccc3[n+]2C)Sc2cc(OC)ccc21,24
CCOC(=O)c1cnn(C(=O)c2ccc(-n3c(C)ccc3C)cc2)c1N,66
Cc1[nH]n(-c2ccccc2)c(=O)c1Sc1ccc(Cl)cc1,i
COc1ccc2cc3cc(C(=O)NC4CCCC(C)C4C)oc3nc2c1 (configuration not stated),i
CC1CCCC(C)N1CCNc1nc2ccccc2c2nc(-c3ccccc3)nn12 (configuration not stated),59
COc1ccc2cc3cc(C(=O)NCCN4CCN(c5ccccc5F)CC4)sc3nc2c1,i
O=C(Cn1c(=O)n2nc(-c3ccccc3)nc2c2ccccc21)c1ccc(Br)cc1,i
